Bioassay records: PubChem, National Center for Advancing Translational Sciences (NCATS)
The list is not random: actives were taken first. Their share in the collection is about 5.5%.
BCR signal inh = qHTS Assay to Find Inhibitors of Chronic Active B-Cell Receptor Signaling; ABC-DLBCL IkBa-CBG/CBR reporter, luminescence ratio, 4 h; Potency, µM (titrated, usually from 46.1 µM), usual class: inhibitors; hit rate 0.05% among 340,000; active = well fitted inhibition curve with a large enough effect in the signal ratio, with a control signal flat, not every such curve was filed as active; inconclusive = small, poorly fitted or top-dose-only effect, or effect the other way, or a change in a side signal; the % refers to the signal ratio
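TMD8 human ABC-DLBCL cells with doxycycline-inducible IκBα–green luciferase fusion and unfused red luciferase, in 0.5% FBS medium; compounds up to 46 uM, 4 h at 37C. Green/red luminescence ratio, filter-overlap corrected, fitted to concentration-response curves.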
RORg inh = qHTS for inhibitors of ROR gamma transcriptional activity; Nuclear receptor ROR-gamma (Mus musculus), P51450; Drosophila S2 Gal4-RORgamma UAS-luciferase reporter, 20 h; Potency, µM (top dose mostly 53.6 µM), usual class: inhibitors; hit rate 5.4% among 310,000; note: nearly all actives have a fitted effect of over 60% in size
Target sequence (P51450 whole entry, looked up, the tested form may be a part): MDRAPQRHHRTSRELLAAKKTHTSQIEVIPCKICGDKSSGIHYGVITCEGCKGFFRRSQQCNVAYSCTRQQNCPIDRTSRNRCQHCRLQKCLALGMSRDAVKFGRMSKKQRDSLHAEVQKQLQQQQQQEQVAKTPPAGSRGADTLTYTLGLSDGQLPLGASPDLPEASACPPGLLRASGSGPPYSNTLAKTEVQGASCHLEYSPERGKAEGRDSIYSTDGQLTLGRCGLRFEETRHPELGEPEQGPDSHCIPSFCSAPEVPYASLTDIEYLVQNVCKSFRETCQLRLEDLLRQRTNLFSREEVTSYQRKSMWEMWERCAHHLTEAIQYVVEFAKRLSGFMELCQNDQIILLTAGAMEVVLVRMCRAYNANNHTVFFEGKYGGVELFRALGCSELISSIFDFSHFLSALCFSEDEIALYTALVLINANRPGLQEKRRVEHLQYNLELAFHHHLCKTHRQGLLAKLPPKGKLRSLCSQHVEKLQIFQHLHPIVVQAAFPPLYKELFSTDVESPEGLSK
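ROR gamma transcriptional activity was tracked as Gal4-UAS luciferase output in stably transfected Drosophila Schneider cells, with compound added 1 hr before 700 uM copper sulfate induction and a 20 hr ambient-temperature incubation.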
Mito fusion yeast = qHTS Assay for Small Molecule Inhibitors of Mitochondrial Division or Activators of Mitochondrial Fusion; S. cerevisiae fusion-defective mutant growth rescue, CellTiterGlo 48 h; AID 485298, 2010; hit rate 0.23% among 320,000; Potency, µM (series often up to 46.1 µM), actives largely listed as activators; note: nearly all actives have a fitted effect of over 45% in size
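Yeast fusion mutant, YPEG (non-fermentable carbon), compound, 48 h at 37C non-permissive; CellTiterGlo added, 10 min RT, luminescence read. Rescued growth = division inhibition.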
a7 integrin act = qHTS for Activators of Integrin-Mediated Alleviation for Muscular Dystrophy. alpha7betagal myoblasts, beta-gal FDG fluorescence, 48 h. Potency, µM (top dose mostly 38.3 µM), most hits filed as activators. hit rate 0.064% among 350,000. AID 624291, 2012; note: nearly all actives have a fitted effect of over 60% in size
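alpha7betagal+/- myoblasts (passage 13, 250/well) treated 48 h at 37C with compounds at 1:260 dilution of DMSO stock. Lysed, then beta-galactosidase activity read as FDG fluorescence (ex 480/em 540) after 30 min, with pre-read for autofluorescence.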
VP16 counter = VP16 counterscreen qHTS for inhibitors of ROR gamma transcriptional activity; Drosophila S2 Gal4-VP16 UAS-luciferase, luminescence, 20 h; Potency, µM (series often up to 53.6 µM), actives largely listed as inhibitors; hit rate 3.5% among 310,000; AID 2546, 2010;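 note: Gal4-VP16 expression switched on by copper sulfate through the metallothionein promoter; nearly all actives have a fitted effect of over 50% in size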
uPA surface inh = qHTS for Inhibitors of Cell Surface uPA Generation; AID 540303, 2011; cell surface uPA generation assay, qHTS; hit rate 0.31% among 330,000; Potency, µM (top dose mostly 38.3 µM), actives largely listed as inhibitors; active = well fitted inhibition curve with a large enough effect; inconclusive = small, poorly fitted or top-dose-only effect; inactive = no such curve, though single readings can be large or run the other way; tested in mouse RAW 264.7 cells; note: nearly all actives have a fitted effect of over 55% in size
Each line names hits and unclear results; the compound was inactive in the other large screens; ! = not confirmed by another sample. Unless noted, calls come from the whole dose curve; as a rule, active = well fitted curve in the direction sought with a large enough effect; inconclusive = small, poorly fitted or top-dose-only effect, or another doubt; inactive = no such curve, though single readings can be large; an effect the other way counts as inactive or inconclusive.

Cc1cc(OCC(=O)Nc2ccccc2N2CCOCC2)c(C(C)C)cc1Cl	BCR signal inh inconclusive (no result: RORg inh, VP16 counter)
FC(F)(F)c1ccc(NC(=S)NC2CCCCC2)cc1	BCR signal inh inconclusive, RORg inh 4.47µM, VP16 counter inconclusive
CCc1ccc(/C=C\C(=O)N2CCCC2)cc1	none (no result: BCR signal inh, RORg inh, Mito fusion yeast, VP16 counter)
Oc1ccc(/C=C/c2ccc3ccccc3n2)cc1	BCR signal inh inconclusive, RORg inh 7.9µM, VP16 counter 11µM, uPA surface inh inconclusive
Cc1ccc2nc(-c3ccc(-c4ccccn4)s3)cn2c1	BCR signal inh inconclusive, RORg inh 0.178µM, VP16 counter 0.891µM
COc1ccc(C(=O)Oc2ccc(/C=N/NC(=O)c3ccccc3OC)cc2[N+](=O)[O-])cc1	BCR signal inh inconclusive, RORg inh inconclusive
CCCc1c(C(=O)N/N=C/c2ccc(OCc3ccc(F)cc3)cc2)nnn1-c1nonc1N	none (no result: BCR signal inh, RORg inh, Mito fusion yeast, VP16 counter, uPA surface inh)
O=C(NCCC1=CCCCC1)C1CCN(S(=O)(=O)c2cccc(C(F)(F)F)c2)CC1	uPA surface inh inconclusive (no result: RORg inh, VP16 counter)
CCOc1cc(-c2nnc(NC(=O)C3=COCCO3)o2)cc(OCC)c1OCC	none (no result: RORg inh, VP16 counter)
Cc1ccc(Nc2nc(CSc3nnc(-c4ccncc4)n3C)cs2)cc1	RORg inh 15.8µM, VP16 counter inconclusive
Cc1[nH]c2ccccc2c1C(c1ccccn1)N1CCCC1 (stereo not given)	none
COC(=O)C1=C(CS(=O)(=O)c2ccccc2)NC(=O)NC1c1ccc(OC)c(OC)c1 (stereo not given)	a7 integrin act inconclusive, uPA surface inh inconclusive
CC(=O)Nc1ccc(S(=O)(=O)NCCC(=O)Nc2cccc(Cl)c2)cc1	BCR signal inh inconclusive
C=CCNC(=S)N(CC)c1cccc2ccccc12	RORg inh 7.08µM, VP16 counter inconclusive
CCN(CC(=O)Nc1ccc(OC)cc1)C(=O)CCc1nc2ccccc2c(=O)[nH]1	none (no result: RORg inh, VP16 counter)
O=C(Nc1ccc(F)cc1F)c1cc2nc(-c3ccco3)cc(C(F)(F)Cl)n2n1	none (no result: RORg inh, a7 integrin act, VP16 counter, uPA surface inh)
CCOc1ccc(C(=O)NCC(c2ccco2)S(=O)(=O)c2ccc(C)cc2)cc1 (stereo not given)	none (no result: RORg inh, Mito fusion yeast, a7 integrin act, VP16 counter, uPA surface inh)
COC(=O)c1c(C)oc2ccc(N(C(=O)c3ccncc3)S(=O)(=O)c3ccc(C)cc3)cc12	BCR signal inh inconclusive, Mito fusion yeast inconclusive, VP16 counter 7.08µM
Cn1cc(Br)c(C(=O)n2cc(Br)cn2)n1	BCR signal inh inconclusive
CCOc1cc(/C=C2\NC(=O)NC2=O)ccc1OC(C)C(=O)O (stereo not given)	none
C[C@H](NC(=O)c1nc[nH]c1C(=O)N[C@@H](Cc1ccccc1)C(=O)OCc1ccccc1)C(=O)OC(C)(C)C	BCR signal inh inconclusive, RORg inh inconclusive, VP16 counter inconclusive
Cc1ccc(NC(=O)CSc2nn(-c3ccccc3)c(=S)s2)cc1S(=O)(=O)N(C)C	BCR signal inh inconclusive, RORg inh inconclusive, VP16 counter 14.1µM
O=C(COc1ccc(Cl)cc1Cl)NCc1ccco1	BCR signal inh inconclusive, RORg inh inconclusive
Cc1ccc(OCCSc2ncccn2)c(C)c1	BCR signal inh inconclusive, RORg inh 10µM, Mito fusion yeast inconclusive, VP16 counter inconclusive
CCCCC#Cc1cncc(C(=O)NN)c1	BCR signal inh inconclusive, RORg inh 7.9µM, VP16 counter 7.9µM
Cc1nc(NCc2ccccn2)c2c3c(sc2n1)CCCC3	Mito fusion yeast 20µM
O=C(C[C@@H]1C/C=C\CCC(=O)OC[C@@H]2CCCN2C1=O)N[C@@H](CO)Cc1ccccc1	none (no result: RORg inh, Mito fusion yeast, VP16 counter)
COc1c(Cl)ccc(Cl)c1C(=O)NC(=S)N1CCOCC1	RORg inh 3.55µM, VP16 counter 11.2µM
O=C(/C=C/c1ccc(Cl)cc1)Nc1ccc(CN2CCOCC2)cc1	none
COc1ccccc1-n1c(-c2ccccc2)c[n+]2c1CCc1ccccc1-2	BCR signal inh inconclusive, RORg inh inconclusive, VP16 counter 8.91µM, uPA surface inh 11.2µM!
COc1ccc(CC(=O)NC(=S)Nc2ccc(S(=O)(=O)NC(C)(C)C)cc2)cc1	RORg inh 13µM
CCSC1=N/C(=C\c2ccc(OC)cc2)C(=O)N1	BCR signal inh inconclusive
CC(C)C[C@H](NC(=O)[C@H](CC(C)C)NC(=O)[C@@H](Cc1c[nH]c2ccccc12)NC(=O)[C@H](Cc1ccccc1)NC(=O)[C@@H](Cc1c[nH]c2ccccc12)NC(=O)[C@H](CCC(N)=O)NC(=O)[C@H](CCC(N)=O)NC(=O)[C@@H]1CCCN1C(=O)[C@H](CCCCN)NC(=O)[C@@H]1CCCN1C(=O)[C@H](N)CCCN=C(N)N)C(N)=O	none (no result: BCR signal inh, Mito fusion yeast, a7 integrin act, uPA surface inh)
COc1ccc(S(=O)(=O)N(Cc2ccccc2)Cc2nc3ccccc3c(=O)[nH]2)cc1	RORg inh 13µM, VP16 counter 11µM
Cn1c(=O)c2c(SCC(=O)Nc3ccccc3F)nc(-c3ccccc3F)nc2n(C)c1=O	none
Cc1ccn2cc(C(=O)Nc3ccccc3N3CCOCC3)nc2c1	a7 integrin act inconclusive
Cc1ccc(NCC(=O)N/N=C\c2ccc[nH]2)cc1	BCR signal inh inconclusive, RORg inh 6.31µM, VP16 counter inconclusive
O=C(Nc1ccc(CN2CCOCC2)cc1)c1ccccc1F	BCR signal inh inconclusive, RORg inh 0.63µM, VP16 counter 11µM (no result: uPA surface inh)
FC(F)(F)c1nc2ccccc2nc1N/N=C\c1ccccc1	BCR signal inh inconclusive, RORg inh 3.55µM, VP16 counter 12.6µM
CN(C(=S)NC(=O)c1ccc(Cl)cc1)C1CCCCC1	BCR signal inh inconclusive, RORg inh 0.32µM, VP16 counter 0.79µM
CC(C)(C)c1cc(C(=O)NNC(=O)Nc2cccc(Cl)c2)n(Cc2ccccc2)n1	none
CCOC(=O)c1cc(-c2ccc(F)cc2)n(CCC(=O)Nc2nc3ccc(OC)cc3s2)c1C	none (no result: RORg inh, Mito fusion yeast, a7 integrin act, VP16 counter, uPA surface inh)
CC(CCc1ccccc1)NCC#N (stereo not given)	none
O=C(COC(=O)Cc1ccc(S(=O)(=O)N2CCOCC2)s1)Nc1ccccc1	none (no result: RORg inh, Mito fusion yeast, VP16 counter)
Cc1ccc(/C=N/N=C/c2ccc(C)s2)s1	BCR signal inh inconclusive, RORg inh 7.94µM
CCCc1nn(-c2ccccc2)c2c1C(c1cccs1)C(C#N)=C(N)O2 (stereo not given)	RORg inh 13µM
COc1ccc(-c2csc(N3C(=N)SCC3=O)n2)cc1	BCR signal inh inconclusive, RORg inh 3.98µM, VP16 counter inconclusive
Cc1ccc(C2CC(c3ccc(NS(C)(=O)=O)cc3)=NN2C(=O)c2ccco2)cc1 (stereo not given)	BCR signal inh inconclusive
C=CCc1cccc(/C=N/NC(=O)C(=O)Nc2ccc(C)cc2)c1O	BCR signal inh inconclusive, RORg inh 2.2µM, VP16 counter 11µM
Nc1ccc2nc(-c3ccc(N)c(Cl)c3)[nH]c2c1	BCR signal inh inconclusive, VP16 counter inconclusive
O=C(N/N=C/c1ccccc1[N+](=O)[O-])c1ccncc1	none
CCOC(=O)N1CCN(CC(=O)Nc2sccc2C#N)CC1	uPA surface inh 11.2µM
CCOc1ccc2nc(N(CCCN(C)C)C(=O)c3ccc(S(=O)(=O)N4CCc5ccccc5C4)cc3)sc2c1	RORg inh 10µM, VP16 counter inconclusive
